According to ChEMBL document CHEMBL3988442, “University of Dundee, Small-Polar-MMV Screening Library” (2021):
For some of these results: Potency and affinity values are given separately.

Legend:
Set-up in all cases: scale not given: direction of the effect not stated beside the values
[1] = biological target: Protein translocase subunit SecA (Escherichia coli (strain K12)) (UniProt P10408); assay: Assay to Identify E. coli SecA ATPase Inhibitors; type: functional; conditions: 30 µM
[2] = biological target: T1, Ubiquitin-activating enzyme e1, putative (Leishmania donovani (strain BPK282A1)) (UniProt E9BSI1); assay: Leishmania donovani Ubiquitin Activating Enzyme (LdE1); type: functional; conditions: 30 µM
T1 sequence (whole entry): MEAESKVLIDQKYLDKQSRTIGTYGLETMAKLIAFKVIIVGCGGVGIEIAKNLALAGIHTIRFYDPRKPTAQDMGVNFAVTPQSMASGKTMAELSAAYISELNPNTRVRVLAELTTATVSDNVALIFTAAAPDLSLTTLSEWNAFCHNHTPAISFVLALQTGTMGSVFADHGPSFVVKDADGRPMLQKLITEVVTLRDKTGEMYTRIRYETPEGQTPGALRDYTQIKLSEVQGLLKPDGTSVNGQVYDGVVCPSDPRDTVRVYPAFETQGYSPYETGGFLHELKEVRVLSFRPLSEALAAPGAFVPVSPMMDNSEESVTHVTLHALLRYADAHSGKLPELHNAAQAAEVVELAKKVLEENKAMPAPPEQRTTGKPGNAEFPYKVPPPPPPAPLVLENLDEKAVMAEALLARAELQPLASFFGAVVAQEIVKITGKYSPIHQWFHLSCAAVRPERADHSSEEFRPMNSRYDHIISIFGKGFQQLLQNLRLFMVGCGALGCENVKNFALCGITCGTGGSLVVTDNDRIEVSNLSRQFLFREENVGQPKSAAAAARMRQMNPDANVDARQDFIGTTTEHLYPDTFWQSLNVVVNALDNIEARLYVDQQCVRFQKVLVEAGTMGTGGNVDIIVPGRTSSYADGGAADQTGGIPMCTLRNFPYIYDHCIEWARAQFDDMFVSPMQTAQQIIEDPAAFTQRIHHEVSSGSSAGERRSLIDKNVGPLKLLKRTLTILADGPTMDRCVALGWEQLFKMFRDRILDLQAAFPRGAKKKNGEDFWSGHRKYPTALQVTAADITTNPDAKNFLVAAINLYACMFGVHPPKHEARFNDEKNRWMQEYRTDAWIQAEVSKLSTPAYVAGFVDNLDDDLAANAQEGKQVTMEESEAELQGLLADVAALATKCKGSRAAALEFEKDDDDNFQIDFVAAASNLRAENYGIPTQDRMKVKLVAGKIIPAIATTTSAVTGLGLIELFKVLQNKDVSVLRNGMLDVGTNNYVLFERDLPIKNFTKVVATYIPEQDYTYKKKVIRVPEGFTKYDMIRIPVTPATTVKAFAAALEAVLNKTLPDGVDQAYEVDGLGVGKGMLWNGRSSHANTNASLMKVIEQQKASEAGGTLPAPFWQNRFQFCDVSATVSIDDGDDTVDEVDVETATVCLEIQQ

[3] = biological target: T2, Aspartate--tRNA(Asp/Asn) ligase (Mycobacterium tuberculosis (strain ATCC 25618 / H37Rv)) (UniProt P9WFW3); assay: Assay for Asp RNA synthetase-1 from Mycobacterium tuberculosis; type: functional; conditions: 30 µM; further: in the data most compounds retested in dose-response had high values
T2 sequence (whole entry): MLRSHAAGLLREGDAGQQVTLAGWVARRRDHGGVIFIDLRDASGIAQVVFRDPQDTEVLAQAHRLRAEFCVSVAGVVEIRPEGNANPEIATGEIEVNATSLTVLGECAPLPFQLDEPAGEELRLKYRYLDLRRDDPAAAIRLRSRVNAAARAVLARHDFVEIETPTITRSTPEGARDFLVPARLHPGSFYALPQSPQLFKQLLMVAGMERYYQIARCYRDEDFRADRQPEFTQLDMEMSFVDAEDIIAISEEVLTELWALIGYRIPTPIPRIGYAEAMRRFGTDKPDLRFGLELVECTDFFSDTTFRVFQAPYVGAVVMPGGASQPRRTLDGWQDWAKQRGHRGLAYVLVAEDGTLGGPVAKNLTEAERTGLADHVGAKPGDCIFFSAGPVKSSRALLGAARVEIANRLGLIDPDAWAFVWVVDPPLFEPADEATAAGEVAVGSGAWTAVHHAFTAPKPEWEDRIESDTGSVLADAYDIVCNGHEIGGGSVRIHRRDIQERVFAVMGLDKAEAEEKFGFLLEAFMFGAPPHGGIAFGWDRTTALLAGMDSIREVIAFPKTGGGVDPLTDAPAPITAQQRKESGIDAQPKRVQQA

[4] = biological target: AMP-activated protein kinase, AMPK (Homo sapiens) (UniProt P54646+O43741+P54619+Q9UGJ0+Q9Y478+Q13131+Q9UGI9); assay: AMP-dependent Kinase enzyme assay. An in vitro enzyme assay that detects ADP turnover that is directly proportional to AMPK activity. This uses naive AMPK that is activated during the assay with MK-8722; type: functional; conditions: 30 µM
[5] = biological target: Sialic acid-binding Ig-like lectin 9 (Homo sapiens) (UniProt Q9Y336); assay: Hs-Siglec9 ALPHAscreen SOP 20170721; conditions: 10 µM
Sialic acid-binding Ig-like lectin 9 (Homo sapiens), sequence (Q9Y336 whole entry): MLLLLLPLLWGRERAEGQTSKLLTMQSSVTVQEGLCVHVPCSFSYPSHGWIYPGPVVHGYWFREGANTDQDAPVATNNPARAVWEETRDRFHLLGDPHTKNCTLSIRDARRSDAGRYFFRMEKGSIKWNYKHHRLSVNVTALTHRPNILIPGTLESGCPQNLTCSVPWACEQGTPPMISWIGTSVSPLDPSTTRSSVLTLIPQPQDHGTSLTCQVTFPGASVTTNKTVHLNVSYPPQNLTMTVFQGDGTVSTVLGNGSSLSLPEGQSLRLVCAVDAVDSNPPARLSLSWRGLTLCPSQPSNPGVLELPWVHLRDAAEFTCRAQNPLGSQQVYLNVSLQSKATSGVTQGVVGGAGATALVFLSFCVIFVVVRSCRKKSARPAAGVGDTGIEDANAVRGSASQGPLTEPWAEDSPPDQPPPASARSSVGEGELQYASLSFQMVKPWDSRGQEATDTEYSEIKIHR

Trypanosoma cruzi = assay: Trypanosoma cruzi phosphomannomutase and mannose-1-phosphate guanylyltransferase assay; type: functional; conditions: 10 µM
[6] = biological target: T3, Arginase-2, mitochondrial (Homo sapiens) (UniProt P78540); assay: in vitro enzyme assay to detect the production of urea directly proportional to the activity of Arginase II; type: functional; conditions: 33.3 µM; further: in the data most compounds retested in dose-response had high values
T3 sequence (whole entry): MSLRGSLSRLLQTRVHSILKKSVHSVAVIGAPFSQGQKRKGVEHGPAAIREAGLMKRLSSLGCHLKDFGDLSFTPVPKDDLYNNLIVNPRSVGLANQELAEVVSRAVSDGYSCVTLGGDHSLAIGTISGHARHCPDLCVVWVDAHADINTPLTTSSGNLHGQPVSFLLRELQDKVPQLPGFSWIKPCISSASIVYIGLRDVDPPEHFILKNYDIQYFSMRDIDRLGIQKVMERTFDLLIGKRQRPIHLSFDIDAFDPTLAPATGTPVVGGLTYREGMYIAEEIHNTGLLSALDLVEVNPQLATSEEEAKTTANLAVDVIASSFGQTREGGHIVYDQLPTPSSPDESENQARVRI

[7] = biological target: T4, Proteasome subunit beta (Trypanosoma cruzi) (UniProt O96673); assay: Trypanosoma cruzi proteasome chymotrypsin-like activity (TcProtChymo) assay.; further: in the data most compounds retested in dose-response had high values; type: functional; conditions: 9.37 µM
T4 sequence (whole entry): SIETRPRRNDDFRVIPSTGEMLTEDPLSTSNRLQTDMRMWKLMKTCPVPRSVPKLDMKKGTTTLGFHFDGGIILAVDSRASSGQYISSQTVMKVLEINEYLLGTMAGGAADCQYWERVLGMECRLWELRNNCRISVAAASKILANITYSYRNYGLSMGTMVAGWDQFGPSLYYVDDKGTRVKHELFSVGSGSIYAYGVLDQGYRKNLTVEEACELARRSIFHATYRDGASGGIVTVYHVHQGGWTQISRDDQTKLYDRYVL

Homo sapiens = organism: Homo sapiens; assay: To identify inhibition of the IFN signalling (Jak-Stat) pathway via expression of an eGFP reporter gene under the control of an IFN-stimulated response element (ISRE) containing MxA promoter.; type: functional; conditions: 30 µM
[8] = biological target: Shiga toxin 2 (Escherichia coli O157:H7) (UniProt P09385+P09386); assay: E. coli 0.157:H7 Shiga Toxin SOP - stx2 screening assay; type: functional; conditions: 30 µM
[9] = biological target: T5, Tyrosyl-tRNA synthetase, putative (Trypanosoma cruzi (strain CL Brener)) (UniProt Q4DSP6); assay: Trypanosoma cruzi tyrosyl tRNA synthetase (TcYRS) _High Tyrosine SOP; type: functional; conditions: 30 µM; further: in the data most compounds retested in dose-response had high values
T5 sequence (whole entry): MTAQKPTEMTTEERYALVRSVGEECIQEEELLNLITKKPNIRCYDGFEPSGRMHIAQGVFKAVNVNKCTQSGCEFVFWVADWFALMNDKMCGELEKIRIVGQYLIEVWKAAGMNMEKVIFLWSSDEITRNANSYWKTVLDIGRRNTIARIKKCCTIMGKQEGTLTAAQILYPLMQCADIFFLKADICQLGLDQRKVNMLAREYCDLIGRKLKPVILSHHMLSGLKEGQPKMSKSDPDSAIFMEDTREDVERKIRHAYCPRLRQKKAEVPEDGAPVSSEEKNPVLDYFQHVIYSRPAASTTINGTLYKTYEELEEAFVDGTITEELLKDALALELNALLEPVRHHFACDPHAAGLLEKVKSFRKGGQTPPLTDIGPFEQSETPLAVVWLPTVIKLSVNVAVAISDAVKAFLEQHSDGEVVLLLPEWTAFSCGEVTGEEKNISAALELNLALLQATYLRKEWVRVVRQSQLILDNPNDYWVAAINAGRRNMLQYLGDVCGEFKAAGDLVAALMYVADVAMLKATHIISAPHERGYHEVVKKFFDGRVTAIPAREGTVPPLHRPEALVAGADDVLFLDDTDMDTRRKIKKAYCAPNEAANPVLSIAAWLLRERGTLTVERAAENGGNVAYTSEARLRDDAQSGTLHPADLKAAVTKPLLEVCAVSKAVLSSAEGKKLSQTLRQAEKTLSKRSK

[10] = biological target: T5, Tyrosyl-tRNA synthetase, putative (Trypanosoma cruzi (strain CL Brener)); assay: Trypanosoma cruzi tyrosyl tRNA synthetase (TcYRS) SOP; type: functional; conditions: 30 µM
[11] = biological target: Chromo domain-containing protein 1 (Saccharomyces cerevisiae (strain ATCC 204508 / S288c) (Baker's yeast)) (UniProt P32657); assay: ScCHD-1 Enzyme Inhibition Assay; type: functional; conditions: 30 µM; further: in the data most compounds retested in dose-response had high values
Chromo domain-containing protein 1 (Saccharomyces cerevisiae (strain ATCC 204508 / S288c) (Baker's yeast)), sequence (P32657 whole entry, the tested form may be a part): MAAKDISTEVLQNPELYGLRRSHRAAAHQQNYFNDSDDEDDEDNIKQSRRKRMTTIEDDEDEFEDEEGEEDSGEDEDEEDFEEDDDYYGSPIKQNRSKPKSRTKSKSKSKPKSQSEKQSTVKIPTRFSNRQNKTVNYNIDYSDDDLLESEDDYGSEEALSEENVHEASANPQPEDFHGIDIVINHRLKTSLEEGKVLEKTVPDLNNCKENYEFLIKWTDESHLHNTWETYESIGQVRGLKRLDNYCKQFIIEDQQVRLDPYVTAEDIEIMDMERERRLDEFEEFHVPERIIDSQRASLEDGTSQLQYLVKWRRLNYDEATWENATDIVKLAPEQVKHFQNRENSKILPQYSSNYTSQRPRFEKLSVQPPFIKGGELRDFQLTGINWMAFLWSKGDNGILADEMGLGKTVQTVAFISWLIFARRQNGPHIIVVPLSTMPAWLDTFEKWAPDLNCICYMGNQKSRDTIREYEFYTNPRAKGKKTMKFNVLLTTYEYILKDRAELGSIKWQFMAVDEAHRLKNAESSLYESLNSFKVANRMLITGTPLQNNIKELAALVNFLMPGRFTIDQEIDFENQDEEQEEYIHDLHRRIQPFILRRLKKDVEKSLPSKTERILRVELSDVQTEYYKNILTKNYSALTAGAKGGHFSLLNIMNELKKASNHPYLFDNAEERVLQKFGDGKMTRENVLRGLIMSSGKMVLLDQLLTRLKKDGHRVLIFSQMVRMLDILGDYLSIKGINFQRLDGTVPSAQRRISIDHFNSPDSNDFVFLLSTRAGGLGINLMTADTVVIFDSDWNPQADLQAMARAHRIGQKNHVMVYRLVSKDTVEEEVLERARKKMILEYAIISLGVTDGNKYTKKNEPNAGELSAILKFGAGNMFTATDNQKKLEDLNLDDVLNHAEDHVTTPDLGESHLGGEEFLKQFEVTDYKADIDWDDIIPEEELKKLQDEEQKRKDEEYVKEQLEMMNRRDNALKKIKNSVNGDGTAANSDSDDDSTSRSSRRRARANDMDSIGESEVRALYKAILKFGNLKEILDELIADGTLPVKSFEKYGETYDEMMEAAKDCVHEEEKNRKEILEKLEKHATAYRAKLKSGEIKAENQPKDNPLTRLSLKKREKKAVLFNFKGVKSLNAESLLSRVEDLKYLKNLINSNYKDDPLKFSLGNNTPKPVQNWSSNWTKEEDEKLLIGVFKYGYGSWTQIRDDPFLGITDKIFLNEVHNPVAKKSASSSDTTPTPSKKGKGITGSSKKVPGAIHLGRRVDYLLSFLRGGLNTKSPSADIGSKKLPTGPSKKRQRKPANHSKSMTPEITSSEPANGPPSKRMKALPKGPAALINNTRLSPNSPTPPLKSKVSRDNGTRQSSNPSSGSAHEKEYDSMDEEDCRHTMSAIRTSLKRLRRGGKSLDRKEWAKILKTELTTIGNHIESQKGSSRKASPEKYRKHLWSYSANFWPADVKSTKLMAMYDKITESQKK

Protein translocase subunit SecA (Escherichia coli (strain K12)), sequence (P10408 whole entry): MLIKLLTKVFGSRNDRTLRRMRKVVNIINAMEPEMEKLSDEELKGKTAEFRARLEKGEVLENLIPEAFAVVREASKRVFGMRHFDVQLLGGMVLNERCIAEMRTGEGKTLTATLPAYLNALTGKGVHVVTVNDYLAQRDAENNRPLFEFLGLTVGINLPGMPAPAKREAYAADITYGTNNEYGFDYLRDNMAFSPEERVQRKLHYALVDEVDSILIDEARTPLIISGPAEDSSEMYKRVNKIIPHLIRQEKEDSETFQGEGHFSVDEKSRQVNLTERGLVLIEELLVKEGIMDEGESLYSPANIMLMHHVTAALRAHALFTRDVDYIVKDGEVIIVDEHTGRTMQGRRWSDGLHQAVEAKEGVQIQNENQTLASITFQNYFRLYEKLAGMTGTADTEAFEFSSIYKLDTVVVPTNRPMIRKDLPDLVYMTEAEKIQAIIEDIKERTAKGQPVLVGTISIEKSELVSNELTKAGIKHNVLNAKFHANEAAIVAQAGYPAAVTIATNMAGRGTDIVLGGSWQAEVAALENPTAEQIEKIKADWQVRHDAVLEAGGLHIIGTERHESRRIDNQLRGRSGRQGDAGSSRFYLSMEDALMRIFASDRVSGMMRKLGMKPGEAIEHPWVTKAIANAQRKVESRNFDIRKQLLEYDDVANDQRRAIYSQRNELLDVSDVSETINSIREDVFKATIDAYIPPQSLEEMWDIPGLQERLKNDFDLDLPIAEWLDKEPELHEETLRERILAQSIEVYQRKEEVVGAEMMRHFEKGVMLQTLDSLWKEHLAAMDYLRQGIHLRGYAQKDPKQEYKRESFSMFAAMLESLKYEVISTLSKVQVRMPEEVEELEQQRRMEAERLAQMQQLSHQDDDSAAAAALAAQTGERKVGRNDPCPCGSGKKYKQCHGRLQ

## CN(C)c1ncc2c(n1)C1(CCN(CC3CC3)C1)COC2 (stereo unspecified)
[1]
  Percent Effect: 2.42%
[2]
  Percent Effect: 0%
[3]
  Percent Effect: 0.342%
[4]
  Percent Effect: 0.164%
[5]
  Percent Effect: 8.71%
Trypanosoma cruzi
  Percent Effect: -4.37%
[6]
  Percent Effect: 0.798%
[7]
  Percent Effect: 13.1%
Homo sapiens
  Percent Effect: -7.22%
[8]
  Percent Effect: -16.3%
[9]
  Percent Effect: 7.29%
[10]
  Percent Effect: 11.1%
[11]
  Percent Effect: -5.42%

## O=C(c1cc(-n2cnnn2)ccc1Cl)N1CCC2(CC1)OCCO2
[1]
  Percent Effect: -3.84%
[2]
  Percent Effect: 5.26%
[3]
  Percent Effect: 0.24%
[4]
  Percent Effect: 3.99%
[5]
  Percent Effect: 7.5%
Trypanosoma cruzi
  Percent Effect: -3.21%
[6]
  Percent Effect: -3.55%
[7]
  Percent Effect: 8.53%
Homo sapiens
  Percent Effect: 7.36%
[8]
  Percent Effect: -4.29%
[9]
  Percent Effect: 3.19%
[10]
  Percent Effect: 5.2%
[11]
  Percent Effect: -4.14%

## Fc1cnc(N2CCO[C@H]3CN(CC4CCCC4)C[C@H]32)nc1
[1]
  Percent Effect: -2.09%
[2]
  Percent Effect: 21.3%
[3]
  Percent Effect: -4.57%
[4]
  Percent Effect: -6.38%
[5]
  Percent Effect: -0.399%
Trypanosoma cruzi
  Percent Effect: 3.48%
[6]
  Percent Effect: -60%
[7]
  Percent Effect: 3.93%
Homo sapiens
  Percent Effect: -7.5%
[8]
  Percent Effect: -12.1%
[9]
  Percent Effect: 3.12%
[10]
  Percent Effect: 2.5%
[11]
  Percent Effect: -13.4%

## O=C(CC1CC1)N[C@@H]1CN(Cc2ccncc2)C[C@@H]2CCCO[C@@H]21
[1]
  Percent Effect: 0.104%
[2]
  Percent Effect: 5.33%
[3]
  Percent Effect: -1.92%
[4]
  Percent Effect: -0.724%
[5]
  Percent Effect: -5.17%
Trypanosoma cruzi
  Percent Effect: 2.12%
[6]
  Percent Effect: -47.1%
[7]
  Percent Effect: 8.38%
Homo sapiens
  Percent Effect: -8.9%
[8]
  Percent Effect: -6.38%
[9]
  Percent Effect: 5.21%
[10]
  Percent Effect: 7.5%
[11]
  Percent Effect: -4.5%

## O=C(N[C@H]1CN[C@H]2CCCO[C@H]21)c1ccno1
[1]
  Percent Effect: -2.91%
[2]
  Percent Effect: 2.74%
[3]
  Percent Effect: 0.661%
[4]
  Percent Effect: -1.51%
[5]
  Percent Effect: 4.01%
Trypanosoma cruzi
  Percent Effect: 4.76%
[6]
  Percent Effect: -2.4%
[7]
  Percent Effect: 6.76%
Homo sapiens
  Percent Effect: -9.47%
[8]
  Percent Effect: 2.67%
[9]
  Percent Effect: 4.17%
[10]
  Percent Effect: 6.17%
[11]
  Percent Effect: 2.08%

## CN(Cc1cccnc1)[C@@H]1CN(CC2CC2)[C@@H]2CCCO[C@H]12
[1]
  Percent Effect: -1.86%
[2]
  Percent Effect: 2.67%
[3]
  Percent Effect: 3.49%
[4]
  Percent Effect: 2.59%
[5]
  Percent Effect: 2.23%
Trypanosoma cruzi
  Percent Effect: -4.05%
[6]
  Percent Effect: -57.2%
[7]
  Percent Effect: 3.42%
Homo sapiens
  Percent Effect: -1.28%
[8]
  Percent Effect: -18%
[9]
  Percent Effect: 2.08%
[10]
  Percent Effect: 5%
[11]
  Percent Effect: -8.32%

## c1cc(CN2C[C@@H]3COC[C@]3(COCC3CC3)C2)ccn1
[1]
  Percent Effect: 1.31%
[2]
  Percent Effect: 14.7%
[3]
  Percent Effect: -0.406%
[4]
  Percent Effect: -2.54%
[5]
  Percent Effect: -3.01%
Trypanosoma cruzi
  Percent Effect: -4.13%
[6]
  Percent Effect: -1.58%
[7]
  Percent Effect: 7.58%
Homo sapiens
  Percent Effect: -2.49%
[8]
  Percent Effect: -47.3%
[9]
  Percent Effect: 2.12%
[10]
  Percent Effect: 7.69%
[11]
  Percent Effect: -2.5%
